These results are taken from PubChem BioAssay.

SMILES strings stand for the structures. Calls of active or inactive are those of the source.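 Rule for the calls, unless noted: active = inhibition at or above 50% at 10 µM; inactive = inhibition below 50%.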

Broadly, the inhibition is the relative decrease from the control value, in per cent.

Assay [1] is described as follows: inhibitors of TNFa-induced NFkB p65 translocation, primary screen, imaging, HUVEC, MLSMR starter and 10KST1 sets (AID 438;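 active = inhibition above 20% together with a positive visual image hit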;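 note: compound added about 3h40 before a 20 min TNFalpha stimulation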;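 for inhibition: signal is the nuclear over cytoplasmic p65 intensity ratio per well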). Particulars: HUVEC TNFa-induced p65 nuclear translocation; cell count: measured here: nuclei count (cytotoxicity indicator), at 2.08 µM; inhibition: at 2 µM, stronger effect = higher value, 0% TNFa-plus-vehicle, 100% no-TNFa wells.
A short description of assay [2]: inhibitors of mutant huntingtin aggregation, primary screen, imaging, exon1htt(103Q)mCFP cells, high-content imaging (AID 483;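 active = visual image review flags a hit and inhibition of aggregation exceeds 20%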;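 note: compound exposure lasted 3 days before fixation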;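 for nuclei count: percent of the per-plate median nuclei count of sample wells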). Conditions: exon1htt(103Q)mCFP cell line, aggregate imaging, at 2 µM; inhibition of aggregation: stronger effect = higher value; nuclei count: measured here: cell count, toxicity.
Assay [3] is described as follows: inhibitors of E-selectin induction by TNFa, primary screen, imaging, HUVEC, immunofluorescence, MLSMR starter and 10KST1 sets (AID 487;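 active = visually confirmed hit in the image check and inhibition above 20%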;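 for inhibition: signal is fraction of cell area covered by stained E-selectin grains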;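 for nuclei count: 100% = median nuclei count of all wells on the same plate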). Particulars: HUVEC TNFalpha-induced E-selectin immunofluorescence imaging, at 2 µM; inhibition: stronger effect = higher value; nuclei count: measured here: cell number, toxicity.
Assay [4] addresses Voltage-gated potassium channel subunit beta-2 (Rattus norvegicus) (UniProt P62483). The experiment in a line: KvBeta enzyme negative modulators, primary screen, biochemical, NADPH fluorescence (AID 622;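 active = fluorescence slope higher than the sample average by over 3 SD, cut at about -0.22 in these data, passing the limit was not always enough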;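 note: slope of raw intensity against log time taken from 70 to 1610 s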). Conditions: recombinant KvBeta, 4-cyanobenzaldehyde reduction, at 10 µM, stronger effect = higher value.
Assay [5] shares this target. The assay is described as follows: KvBeta positive modulators, primary screen, biochemical, NADPH fluorescence (AID 623;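 active = NADPH fluorescence slope more negative than the mean of all samples by about 3 SD, 99.7% confidence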;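 note: fluorescence intensity change per second fitted from 20 to 320 s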). Particulars: Recombinant KvBeta, NADPH fluorescence decrease slope, 10 min; at 10 µM; stronger effect = lower value.
The target of assay [6] is Alpha-2C adrenergic receptor (Homo sapiens) (UniProt P18825). The assay is described as follows: modulators of alpha2C/GIRK thallium flux, primary screen, cell-based, HEK293 alpha2C/GIRK1/2 (AID 624;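 active = fluorescence slope after compound addition differing from the mean of all screened samples at 99.7% confidence, in either direction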;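 note: slope of fluorescence ratio to pre-addition baseline per second over 15 to 24 s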). Particulars: thallium flux BTC fluorescence, at 10 µM, actives lie on both sides.
Chain of Alpha-2C adrenergic receptor (Homo sapiens) (P18825 whole entry, looked up): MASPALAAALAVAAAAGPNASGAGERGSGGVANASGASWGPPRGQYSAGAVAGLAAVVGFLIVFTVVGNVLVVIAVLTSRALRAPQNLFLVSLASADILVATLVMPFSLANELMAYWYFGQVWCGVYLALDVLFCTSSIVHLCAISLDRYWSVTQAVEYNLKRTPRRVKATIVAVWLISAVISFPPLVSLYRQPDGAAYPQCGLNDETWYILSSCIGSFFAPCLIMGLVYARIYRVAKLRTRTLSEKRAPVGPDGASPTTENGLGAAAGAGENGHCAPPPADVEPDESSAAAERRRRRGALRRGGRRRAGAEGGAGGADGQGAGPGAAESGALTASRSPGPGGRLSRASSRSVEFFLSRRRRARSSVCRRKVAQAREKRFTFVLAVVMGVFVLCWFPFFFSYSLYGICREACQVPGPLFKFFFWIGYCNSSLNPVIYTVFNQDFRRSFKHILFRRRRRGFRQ
Assay [7] can be described thus: inhibitors of Sendai virus-induced IRF3 signaling, primary screen, TLR/RLR signaling modifier project, cell-based, Sendai virus stimulus, luciferase, 10K MLSCN set (AID 602276).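 Note: firefly luciferase from ISG56 promoter only with Renilla not read in this screen; 0% = Sendai virus plus DMSO and 100% = medium plus DMSO without virus.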 Conditions: HEK293 RL24 IRF3 luciferase reporter, at 10 µM, stronger effect = higher value. On the technique in general: A reporter such as luciferase makes a cellular process visible.
A short description of assay [8]: inhibitors of poly I:C-induced TLR3 signaling, primary screen, cell-based, poly I:C stimulus, luciferase, 10K MLSCN set (AID 602277;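 active = inhibition of the reporter signal at or above 50%; inactive = inhibition below 50%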). Conditions: HEK293-TLR3 RL24 IRF3 luciferase reporter, at 10 µM, stronger effect = higher value.

Chain of Voltage-gated potassium channel subunit beta-2 (Rattus norvegicus) (P62483 whole entry, looked up): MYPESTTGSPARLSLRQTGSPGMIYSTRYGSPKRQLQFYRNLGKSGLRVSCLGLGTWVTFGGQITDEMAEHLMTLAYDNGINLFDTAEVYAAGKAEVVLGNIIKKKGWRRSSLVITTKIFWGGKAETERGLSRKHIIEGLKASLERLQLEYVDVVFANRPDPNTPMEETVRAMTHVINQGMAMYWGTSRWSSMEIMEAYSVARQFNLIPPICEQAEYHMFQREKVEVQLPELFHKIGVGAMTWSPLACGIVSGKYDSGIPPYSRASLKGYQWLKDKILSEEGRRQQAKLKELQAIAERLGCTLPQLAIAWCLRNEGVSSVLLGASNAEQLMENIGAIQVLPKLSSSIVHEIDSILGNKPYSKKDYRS

On to `CCCNC(=O)Nc1ccccc1C(=O)Nc1ccc(OC)cc1`, for which, in assay [1], the cell count worked out at 351. In addition, the inhibition in assay [1] is 8.1% (inactive); in assay [3] it was 25.8% (inactive); in assay [7], -1.84% (inactive); in assay [8], 30.5% (inactive). Moreover, the inhibition of aggregation in assay [2] was -15.5% (inactive). Besides, the nuclei count was 104% in assay [2] and 108% in assay [3]. The fluorescence slope in assay [4] was -0.445 (inactive). Further, the NADPH fluorescence slope in assay [5] was -1.6e-06 (inactive). For the same compound, in assay [6], the slope is 0.00585 (inactive).

As for `O=C(CSc1nnc(C2COc3ccccc3O2)o1)N1CCCc2ccccc21` (centres undefined), in assay [1], the cell count was 438. The inhibition in assay [1] is -1.8% (inactive); in assay [3] it was -80.9% (inactive); in assay [7], 12.5% (inactive); in assay [8], 34.9% (inactive). The inhibition of aggregation in assay [2] is 0.8% (inactive). Also, the nuclei count in assay [2] was determined as 87.9%; in assay [3], 136%. For the same compound, the fluorescence slope in assay [4] is -0.298 (inactive). In addition, the NADPH fluorescence slope in assay [5] was -4e-06 (inactive). In addition, the slope in assay [6] is 0.00363 (inactive).

In the case of `CCOc1ccc(C2CC(c3ccccc3C)n3nc(N)nc3N2)cc1` (centres undefined), the cell count in assay [1] came to 515. The inhibition in assay [1] is 5% (inactive); in assay [3], -43.7% (inactive); in assay [7] it was 10.4% (inactive); in assay [8] it was 25% (inactive). The inhibition of aggregation in assay [2] is 30.8% (inactive). For the same compound, the nuclei count in assay [2] was determined as 91.1%; in assay [3], 90.1%. Further, the fluorescence slope in assay [4] was -0.586 (inactive). The NADPH fluorescence slope in assay [5] was 1.8e-05 (inactive). Moreover, the slope in assay [6] was 0.00699 (inactive).

`Cc1ccc(N2C(N)=NC(N)=NC23CCCC3)c(C)c1`: the cell count in assay [1] stood at 656. The inhibition in assay [1] is -5.9% (inactive); in assay [3], -26% (inactive); in assay [7], 10% (inactive); in assay [8], 18.1% (inactive). For the same compound, the inhibition of aggregation in assay [2] is -11.1% (inactive). Further, the nuclei count came to 106% in assay [2] and 122% in assay [3]. In addition, in assay [4], the fluorescence slope was -0.635 (inactive). The NADPH fluorescence slope in assay [5] is -5.6e-06 (inactive). For the same compound, the slope in assay [6] is 0.0067 (inactive).

On to `COC(=O)Cn1c(CN2CCOCC2)nc2c1c(=O)n(C)c(=O)n2C`, for which the cell count in assay [1] turned out to be 666. Further, the inhibition in assay [1] was -18.4% (inactive); in assay [3] it was -0.7% (inactive); in assay [7], 6.17% (inactive); in assay [8] it was 32.9% (inactive). The inhibition of aggregation in assay [2] is 6.2% (inactive). In addition, the nuclei count was 95.4% in assay [2] and 114% in assay [3]. The fluorescence slope in assay [4] is -0.418 (inactive). In assay [5], the NADPH fluorescence slope is -5.7e-05 (inactive). Further, the slope in assay [6] was 0.00632 (inactive).

Take `COc1ccc(C)cc1NC(=O)c1nc2nc(C)cc(C)n2n1`: the cell count in assay [1] came out at 471. The inhibition in assay [1] is 3.8% (inactive); in assay [3], -23.4% (inactive); in assay [7], 18.5% (inactive); in assay [8], 9.03% (inactive). For the same compound, the inhibition of aggregation in assay [2] was 5.2% (inactive). Moreover, the nuclei count in assay [2] stood at 98.1%; in assay [3], 124%. In addition, the fluorescence slope in assay [4] was -0.297 (inactive). Moreover, the NADPH fluorescence slope in assay [5] was 1.4e-06 (inactive). Also, the slope in assay [6] was 0.00674 (inactive).

In the case of `Cc1ccc(S(=O)(=O)CCC(=O)Nc2ccc3c(c2)OCO3)cc1`, the cell count in assay [1] turned out to be 666. The inhibition in assay [1] is -12.2% (inactive); in assay [3], -26.9% (inactive); in assay [7], -0.686% (inactive); in assay [8], 12.3% (inactive). Moreover, the inhibition of aggregation in assay [2] is -1.1% (inactive). The values for the nuclei count in assay [2] and in assay [3] were 131% and 115%, respectively. Also, the fluorescence slope in assay [4] is -0.587 (inactive). Also, in assay [5], the NADPH fluorescence slope is -6.2e-05 (inactive). Besides, the slope in assay [6] is 0.00603 (inactive).

For `CN(C)S(=O)(=O)N1CCN(C(=O)N(c2ccccc2)c2ccccc2)CC1`, the cell count in assay [1] was 352. Also, the inhibition in assay [1] was -3.3% (inactive); in assay [3], -122% (inactive); in assay [7], -19.7% (inactive); in assay [8], -15.1% (inactive). Moreover, the inhibition of aggregation in assay [2] was 0% (inactive). The nuclei count in assay [2] worked out at 108%; in assay [3], 117%. For the same compound, the fluorescence slope in assay [4] is -0.366 (inactive). Moreover, the NADPH fluorescence slope in assay [5] is -2e-09 (inactive). Besides, the slope in assay [6] is 0.00704 (inactive).

As for `CCOC(=O)N1CCC(n2c(SCC(=O)NCc3ccco3)nc3ccsc3c2=O)CC1`, the cell count in assay [1] was 729. The inhibition in assay [1] was 3.4% (inactive); in assay [3], -97.7% (inactive); in assay [7], 4.14% (inactive); in assay [8], 23.6% (inactive). Also, the inhibition of aggregation in assay [2] was 2.8% (inactive). In addition, the values for the nuclei count in assay [2] and in assay [3] were 97.8% and 118%, respectively. In addition, the fluorescence slope in assay [4] was -0.386 (inactive). The NADPH fluorescence slope in assay [5] is -2.9e-05 (inactive). For the same compound, the slope in assay [6] is 0.00588 (inactive).

Consider `CC1(C)NC(=O)N(CC(O)COc2ccc(-c3ccccc3)cc2)C1=O` (centres undefined), for which the cell count in assay [1] came to 260. In addition, the inhibition in assay [1] is -0.5% (inactive); in assay [3], -18.2% (inactive); in assay [7], -15.6% (inactive); in assay [8] it was 1.46% (inactive). For the same compound, the inhibition of aggregation in assay [2] is 4.5% (inactive). Besides, the nuclei count in assay [2] worked out at 89.9%; in assay [3] it was 125%. Moreover, in assay [4], the fluorescence slope is -0.425 (inactive). In assay [5], the NADPH fluorescence slope is -6.5e-05 (inactive). In assay [6], the slope was 0.00308 (inactive).

In the case of `CC(=O)Nc1ccc(NC(=O)C(C)Oc2ccccc2F)cc1` (centres undefined), the cell count in assay [1] was determined as 321. Besides, the inhibition in assay [1] was 3.9% (inactive); in assay [3], 4.3% (inactive); in assay [7], 9.2% (inactive); in assay [8], 12.4% (inactive). The inhibition of aggregation in assay [2] was 9.4% (inactive). Also, the figures for the nuclei count in assay [2] and in assay [3] were 104% and 112%, respectively. Besides, the fluorescence slope in assay [4] is -0.65 (inactive). Further, in assay [5], the NADPH fluorescence slope is 1.9e-05 (inactive). Further, the slope in assay [6] is 0.00945 (inactive).

Consider `O=C1CCCc2c1nn(-c1ccccc1)[n+]2[O-]`, for which the cell count in assay [1] amounted to 563. Also, the inhibition is 7.1% (inactive) in assay [1], -32.5% (inactive) in assay [3], 2.04% (inactive) in assay [7] and 5.41% (inactive) in assay [8]. The inhibition of aggregation in assay [2] was -12.3% (inactive). Further, the nuclei count in assay [2] was found to be 107%; in assay [3], 108%. Besides, in assay [4], the fluorescence slope was -0.426 (inactive). In assay [5], the NADPH fluorescence slope is -2.2e-05 (inactive). For the same compound, in assay [6], the slope is 0.00571 (inactive).

With `CC(=O)C1=C(O)C(=O)N(C2CCCCC2)C1c1ccccc1` (centres undefined), the cell count in assay [1] came out at 467. The inhibition is -10.8% (inactive) in assay [1], -95.4% (inactive) in assay [3], 18.2% (inactive) in assay [7] and 15.5% (inactive) in assay [8]. The inhibition of aggregation in assay [2] was -19.1% (inactive). The nuclei count was 104% in assay [2] and 176% in assay [3]. Besides, in assay [4], the fluorescence slope is -0.448 (inactive). Also, in assay [5], the NADPH fluorescence slope was -9.9e-06 (inactive). Further, in assay [6], the slope was 0.00562 (inactive).

On to `CCOc1ccccc1-n1c(SCC(=O)NCc2ccco2)nnc1-c1ccncc1`, for which the cell count in assay [1] is 376. In addition, the inhibition in assay [1] was 8.9% (inactive); in assay [3], 6% (inactive); in assay [7], 7.96% (inactive); in assay [8], 21.5% (inactive). In addition, the inhibition of aggregation in assay [2] was 6% (inactive). For the same compound, the nuclei count in assay [2] is 93%; in assay [3], 85.8%. For the same compound, the fluorescence slope in assay [4] was -0.405 (inactive). For the same compound, the NADPH fluorescence slope in assay [5] was 3.6e-05 (inactive). In addition, the slope in assay [6] is 0.00499 (inactive).
